{"source": "PubChem BioAssay AID1508600", "about": "(Functional Genomics Laboratory (NCATS/FGL), 2020)", "note": "The whole screen tested about 53,000 sequences, of which about 3,700 (7%) were called active. The sample as a whole holds a higher share of actives than the screen did. Unmarked numbers belong to inactive results.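 Rule for the calls: active = gene knockdowns whose robust z-score for IL-1 alpha signal is at least 2 or at most -2, so actives lie on both sides; inactive = the rest.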"}
{"assay": "Components of the Cytosolic LPS Sensing Pathway: Gene Identification via Genome-wide siRNA Screen;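 note: robust z of the log signal after scaling to non-targeting control siRNA wells of the plate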", "conditions": "RAW264.7 macrophages, IL-1a HTRF, actives lie on both sides, screened at 100 nM (by protocol), cells primed 5 h with Pam3CSK4 first", "in_short": "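IL-1a HTRF of supernatants after 24 hour LipidA transfection of Pam3CSK4-primed (5 hours) RAW264.7 cells, 48h post-siRNA transfection (100 nM). Scores: percent of plate negative-control median, then log-based robust z-score.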"}
{"sequence": "GCCAAACGCAUCAUGGAAATT against Arglu1", "z-score": -0.59}
{"sequence": "GAUUUUCUUUGUUCAUCUCTT against Olfr727", "z-score": -0.535}
{"sequence": "GGUGGAAAAGUGAAAAAGGTT against Ddx18", "z-score": 0.158}
{"sequence": "GGCUGGUACAAAGUUUUAGTT against Mpv17", "z-score": "2.55 (active)"}
{"sequence": "GCAAGGUAUUCCAUGCUCATT against Psg27", "z-score": -0.616}
{"sequence": "GGGCAGAAAAUCAUUUGUUTT against Anxa11", "z-score": 0.0839}
{"sequence": "GGCUGAAAAUAUUUUCAGATT against Garnl3", "z-score": -0.1}
{"sequence": "GGUCAAGAAUGUAGCUGAUTT against Atp6v0d1", "z-score": -1.87}
{"sequence": "CCUCGUUCCUUUGAAAUCATT against Gfi1", "z-score": 0.255}
{"sequence": "CGAACCAUAGCUAGCUCCATT against Klhdc8b", "z-score": -0.869}
{"sequence": "GCCCUGCACCAGAAAAACATT against Stk40", "z-score": -0.662}
{"sequence": "GGUAUCUUGAGAAGCCAAUTT against Stat3", "z-score": -0.536}
{"sequence": "GCGGCAAGUGGACUUUUCATT against Dlc1", "z-score": -1.09}
{"sequence": "GGAACUGGAAAUCUCAGAGTT against Pcdh12", "z-score": 0.447}
{"sequence": "GGCCUUUUGGCUUUGAUCUTT against Hoxb1", "z-score": -1.86}
{"sequence": "GCUACUCCCUGCAUAUUAGTT against Slamf9", "z-score": -1.48}
{"sequence": "GGAGUGAAGGGUCAUCCAGTT against Col9a2", "z-score": "5.07 (active)"}
{"sequence": "GGACAGUAAUAUGAUGAGCTT against Lzts1", "z-score": -0.943}
{"sequence": "GGACUUUUGUGUAUAGUUATT against Smad1", "z-score": 1.59}
{"sequence": "GGCUGGGAAAAAAAAAGAATT against Ifi205", "z-score": 0.704}
{"sequence": "CGCAAAGUGGACAAACGUATT against Kcne3", "z-score": 0.0218}
{"sequence": "GCUUUGAUGUCGAUGGGCUTT against Arg1", "z-score": "-2.01 (active)"}
{"sequence": "GGAAGAAUGUGGGUAAAGATT against Gimap9", "z-score": "-2.01 (active)"}
{"sequence": "GGCUUUUGAAAAGUUCACATT against Rnf32", "z-score": "-2.05 (active)"}
{"sequence": "CCGGUUACAAACUCAACUGTT against Syne3", "z-score": -0.285}
{"sequence": "GGAGCAUUUGUUUCCAAGATT against Cd38", "z-score": -1.33}
{"sequence": "GGGAAAAGCACGUUCUUGCTT against Arl10", "z-score": 0.34}
{"sequence": "GCUGUUUUGGUAGAUUUUGTT against Map3k8", "z-score": 0.0466}
{"sequence": "CCUUCAUGAGUCCUCUUCATT against Gaa", "z-score": "-2.08 (active)"}
{"sequence": "GCAUUUAAAAUACACGGUGTT against Arg1", "z-score": 0.264}
{"sequence": "GGAACUUUAUGUCUCCUACTT against Lrrc56", "z-score": -0.988}
{"sequence": "GGCAUGAGUGCAUUUGCUATT against Ifi203", "z-score": -0.673}
{"sequence": "GAUCUGGUAUGUUUGUGACTT against Olfr1414", "z-score": -1.14}
{"sequence": "GGAGUGUUUUGCAGUUUUATT against Dcstamp", "z-score": "4.39 (active)"}
{"sequence": "GGGACCUCCAUCGUAUUUGTT against Slc29a4", "z-score": 0.71}
{"sequence": "GGUUUGUGACAUUAUCUGCTT against Wrnip1", "z-score": "2.36 (active)"}
{"sequence": "GGAGCUGGAGACUAAAGCUTT against Slc29a2", "z-score": -0.478}
{"sequence": "GCUUUACCUGCAUAUUCCATT against Nradd", "z-score": "-2.04 (active)"}
{"sequence": "GGCCAAGGACAUUAUAAAUTT against Scly", "z-score": -0.585}
{"sequence": "CCACAAGUUCACUAAGGAGTT against Six3", "z-score": 0.193}
{"sequence": "CCGUGGCGUAUGUGAUCAATT against Map3k5", "z-score": -0.249}
{"sequence": "GGAGACAACAACAAGACAUTT against Tbk1", "z-score": "3.12 (active)"}
{"sequence": "GGUACUUGUACUAAUCGCUTT against Lpcat2", "z-score": 0.683}
{"sequence": "CGUAAUACAAUCCAGUUCATT against Aqr", "z-score": "-2.18 (active)"}
{"sequence": "CCUGCUCUAGAGAAGAAGUTT against Naxe", "z-score": 0.879}
{"sequence": "CCAGAGAGAUACCUGAUCUTT against Tas2r113", "z-score": -0.993}
{"sequence": "AAACCAUACUUGAAAGAAATT against Olfr943", "z-score": -0.36}
{"sequence": "GCAUUUGUACAUUGUGACUTT against Ces5a", "z-score": "-2.28 (active)"}
{"sequence": "GGCCCAGAAGGUUAUCAUCTT against Ptf1a", "z-score": 0.606}
{"sequence": "GAUUCUUACUUUGGUCUACTT against Olfr9", "z-score": 0.62}
{"sequence": "GGAUAAAGCCACAUUUGGUTT against Apoh", "z-score": -0.483}
{"sequence": "CGUGUGUGUUAUGAAUCAATT against Tmem161a", "z-score": 0.984}
{"sequence": "CCCUCAACCAUUGUUCGAGTT against Rasal1", "z-score": -0.328}
{"sequence": "GGAUUCCAUCUUUGUAUGATT against Cbr4", "z-score": 0.689}
{"sequence": "CCCUUUCGGGCAAUGGACUTT against Olfr986", "z-score": -0.0157}
{"sequence": "GCAGUCGAAGCACUAAAAATT against Dnaaf2", "z-score": 0.412}
{"sequence": "GGUACAUAUGUGAUGACCGTT against Cdh4", "z-score": -0.289}
{"sequence": "GGGCUGAUAAUGUUAGCUCTT against Olfr161", "z-score": 0.48}
{"sequence": "GGAGACCUCAGCUGAUAUUTT against Tmem109", "z-score": 0.51}
{"sequence": "GGACAAGAUGAACUUUUCCTT against Pomp", "z-score": "-2.85 (active)"}
{"sequence": "GGGAAUUUGCUCCUGAAAGTT against Pcdhb6", "z-score": -0.936}
{"sequence": "CCCUUGCUACAAUGAUGCCTT against Mfge8", "z-score": "2.56 (active)"}
{"sequence": "GCUCUAUGGAGACCUAAAGTT against Sdha", "z-score": -0.378}
{"sequence": "GGACAACUACAUUGUACUGTT against Insr", "z-score": -1.16}
{"sequence": "CCUCCUCUCUGUUUUCUACTT against Olfr699", "z-score": -1.16}
{"sequence": "GGAUGAGUUCCUUUUACUATT against Cntnap4", "z-score": 0.285}
{"sequence": "GGUAAAAGUGGGUAGGAAATT against Ptprh", "z-score": 0.595}
{"sequence": "GCUUAUAAAAGACUUACUGTT against Sec24b", "z-score": 0.414}
{"sequence": "GGUCGUUUCUAUGAUUGGCTT against Olfr589", "z-score": 0.568}
{"sequence": "GGCCAACUCUAUUUUGAAGTT against Lrp2bp", "z-score": 0.362}
{"sequence": "GGUUUAGAAUGCAUAACAGTT against Dzank1", "z-score": -0.217}
{"sequence": "GACAAGGCUUCAUAAAAAGTT against Qrich1", "z-score": -0.312}
{"sequence": "GGUCCUACCUUGAAGCUCCTT against Ado", "z-score": 0.816}
{"sequence": "GGUUACUCCUUUUUAUGUATT against Bex1", "z-score": -1.1}
{"sequence": "GGCAUGCCUGUUGCUAUGATT against Cyp3a44", "z-score": 0.182}
{"sequence": "GGAGAAAUUUAAGAAGAGUTT against Xrcc5", "z-score": 0.674}
{"sequence": "GCAGAACACCGCUGGAAGUTT against Pard3", "z-score": "3.14 (active)"}
{"sequence": "GGUCCAUACUCCUAAAGAATT against Mpzl1", "z-score": -0.727}
{"sequence": "GGGACCACCUUGAACACUATT against Slc52a3", "z-score": 1.81}
{"sequence": "CCGAUUUGGGUCAAUUUUATT against Usf3", "z-score": -0.047}
{"sequence": "GGCCGAGAGUAUUUCUACATT against Efna5", "z-score": -0.254}
{"sequence": "GGCUGUUCAAAAAUUUCGGTT against Sox17", "z-score": -0.261}
{"sequence": "GCCACCUAAUUUACAAUCUTT against Ccn3", "z-score": 0.573}
{"sequence": "GGUCUGUGGGAAACAUAAATT against Gria3", "z-score": -0.233}
{"sequence": "GGCUGUGAAGAACUGGCAGTT against Rnaseh2a", "z-score": 1.85}
{"sequence": "CCUGUGCUCUUAUUAUCAATT against Rpp14", "z-score": 0.693}
{"sequence": "GCUAUUGGAGAUAUAAUGGTT against Ace", "z-score": 1.58}
{"sequence": "GGACAAGACCAUCUUCGAUTT against Sectm1a", "z-score": 0.21}
{"sequence": "AACCAUUCAGGAGAAAGCCTT against Lce1a1", "z-score": "-3.05 (active)"}
{"sequence": "GGAGACCUGAAUUUUUCAGTT against Tab2", "z-score": 0.469}
{"sequence": "GGCUCCUCUCCAAGAAUAUTT against Prr14l", "z-score": "2.03 (active)"}
{"sequence": "CCUGGACCCAUGAAGUCUUTT against Ahnak", "z-score": 0.911}
{"sequence": "GCUACGUUUUUUACCUCCATT against Bak1", "z-score": 0.0106}
{"sequence": "GGACUGUGCAACUUUGUGGTT against Timp3", "z-score": -0.634}
{"sequence": "GGAGGAGAGGUACAAGAUGTT against Pcyt2", "z-score": -0.804}
{"sequence": "CGCUAUGAAACCUCACUAATT against E2f1", "z-score": -0.598}
{"sequence": "GCUGUGUGACCAGCUGUUGTT against Krtap9-1", "z-score": 0.44}
{"sequence": "GCCCUACUAAGUCAAUUAATT against 1700055D18Rik", "z-score": 0.248}
{"sequence": "GGAGGAUACAGUGGAGGGATT against Fbxl19", "z-score": "2.81 (active)"}
{"sequence": "GGCACACUUAAGUAAAAGUTT against Kras", "z-score": -0.542}
{"sequence": "GGAUGGAGAUUAUGAAGAGTT against Pcsk9", "z-score": -0.248}
{"sequence": "GGAAAAGAAGUUUAAACGGTT against Svs6", "z-score": -0.413}
{"sequence": "GGCUCGGUAUCGUUUUUCATT against Arl3", "z-score": 0.841}
{"sequence": "GGCCAACUUCGAAGAAAAGTT against Mrpl52", "z-score": 0.192}
{"sequence": "GGAACAAAUGUUCGAAAUGTT against Eif4a2", "z-score": -0.0347}
{"sequence": "CCAAGAUCGAUCAUUUUGGTT against Gm527", "z-score": -0.794}
{"sequence": "GGACGAAUUUCUUACAGUATT against Mterf4", "z-score": "2.2 (active)"}
{"sequence": "GUCUUAUACACGUGUGGACTT against Cklf", "z-score": -0.198}
